LmPK inh: qHTS Assay for Inhibitors of Leishmania Mexicana Pyruvate Kinase (LmPK). Potency, µM (doses to about 57.5 µM), for inactives: at the highest dose activity change, negative = inhibition, most hits filed as inhibitors. purified LmPK, Kinase-Glo ATP luminescence, 1 h. Q27686. actives 0.37% (n = 290,000); also: potency is read from the fitted curve at half-maximal effect; % is scaled to controls: 0 for no effect and ±100 for the full control effect
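Purified LmPK (0.1 nM) with 0.5 mM PEP and 0.1 mM ADP in imidazole buffer pH 7.2 with MgCl2/KCl, 1 h at room temperature. ATP formed was read by luciferase luminescence and normalized to no-enzyme and uninhibited controls.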
TbPYK inhibitor: qHTS of Trypanosoma Brucei Inhibitors; actives 0.12% (n = 410,000); TbPYK enzyme, Kinase-Glo Plus ATP luminescence, 45 min; Potency, µM (series often up to 76.8 µM), for the others: at the highest dose activity, negative = inhibition, usual class: inhibitors; pyruvate kinase (Trypanosoma brucei), Q57TT1; also: potency is read from the fitted curve at half-maximal effect; % is scaled to controls: 0 for no effect and ±100 for the full control effect; nearly all actives have a fitted effect of over 50% in size
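Screened from lowest to highest concentration, compounds were pinned into TbPYK/substrate mixtures, and ADP (130 uM final) was added. Plates sat at room temperature for 45 min prior to Kinase-Glo Plus detection by luminescence.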
Sm TGR block: qHTS Assay for the Inhibitors of Schistosoma Mansoni Peroxiredoxins | Schistosoma mansoni thioredoxin glutathione reductase (TGR), Q962Y6 | purified TGR, DTNB reduction, TNB absorbance 405 nm | Potency, µM (titrated, usually from 114 µM), inactives show top-dose activity change, negative = inhibition, most hits filed as inhibitors | actives 3% (n = 360,000); also: potency is read from the fitted curve at half-maximal effect; % is scaled to controls: 0 for no effect and ±100 for the full control effect; nearly all actives have a fitted effect of over 60% in size
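TGR 20 nM + NADPH 100 uM (dispensed conc.), cpd preinc 15 min RT; start with NADPH (500 uM addition) then DTNB (15 mM addition). Kinetic TNB absorbance, 405 nm filter. Four-parameter Hill fit across titration.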
Giardia FBPA inh: qHTS Assay for Inhibitors of Fructose-1,6-bisphosphate Aldolase from Giardia Lamblia; purified Giardia FBPA; Potency, µM (top dose mostly 59.6 µM), for inactives: at the top dose activity, negative = inhibition, actives largely listed as inhibitors; actives 0.71% (n = 290,000); also: potency is read from the fitted curve at half-maximal effect; % is scaled to controls: 0 for no effect and ±100 for the full control effect; nearly all actives have a fitted effect of over 55% in size
Target sequence (A8B2U2 whole entry, looked up): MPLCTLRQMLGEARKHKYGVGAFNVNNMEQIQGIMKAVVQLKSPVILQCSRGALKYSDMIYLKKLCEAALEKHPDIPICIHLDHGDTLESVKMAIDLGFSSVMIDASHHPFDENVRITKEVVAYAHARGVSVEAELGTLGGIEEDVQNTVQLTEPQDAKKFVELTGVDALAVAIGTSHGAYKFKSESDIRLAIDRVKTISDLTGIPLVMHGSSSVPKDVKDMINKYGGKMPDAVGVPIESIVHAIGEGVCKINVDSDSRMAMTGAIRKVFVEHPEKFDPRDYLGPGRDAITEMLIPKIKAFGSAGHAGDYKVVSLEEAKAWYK
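40 nM FBPA preincubated 10 min at RT with compound (up to 57.5 uM final), then substrate plus GAPDH/TPI/NAD/arsenate coupling and diaphorase/resazurin added. Fluorescence read after 20 min at RT, 525/598 nm.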
Shiga inhibitor: A qHTS for Small Molecule Inhibitors of Shiga Toxin; actives 9.2% (n = 290,000); Vero cells, Shiga toxin protein synthesis inhibition reporter; inhibition, % at 38.7 µM; in the data active = inhibition mostly above about 28%, no sharp cut-off; inactive = mostly below about 43%; also: 0% is about no effect
CHX counter: Cycloheximide Counterscreen for Small Molecule Inhibitors of Shiga Toxin; cell reporter, cycloheximide protein synthesis inhibition counterscreen; max response, %; actives 12% (n = 300,000); AID 2314, 2010; in the data active = max response mostly above about 13%, no sharp cut-off; inactive = mostly below about 14%; also: read at 38.3 µM for the half of the compounds with a filed dose; 0% is about no effect
The depositor's hits bear a star; ? = inconclusive; . = no result shown; [ ] = another dose, or the depositor's remark. The entries come from a sample that favours hits as a whole. Unless noted, calls follow the shape of the dose curve; as a rule, active = well fitted curve in the direction sought with a large enough effect; inconclusive = small, poorly fitted or top-dose-only effect, or another doubt; inactive = no such curve, though single readings can be large; an effect the other way counts as inactive or inconclusive.

SMILES | LmPK inh | TbPYK inhibitor | Sm TGR block | Giardia FBPA inh | Shiga inhibitor | CHX counter
COc1ccc(CCNC(=O)C2CCN(S(=O)(=O)c3c(C)noc3/C=C/c3ccc(C)cc3)CC2)cc1OC | . | -3.0% | -2.4% | . | . | .
Cc1c(C(=O)N/N=C/c2cccnc2)sc(N)c1C#N | -4.4% | -7.0% | -0.4% | 3.7% | 26.4 | 11.5*
CC(C)c1onc(C(=O)Nc2ccc3c(c2)OCO3)c1[N+](=O)[O-] | -2.1% | 8.1% | -33.3% | . | 52.1* | 33.1*
COc1cccc(C(=O)CC(C#N)c2ccc(F)cc2)c1 (centres undefined) | 1.5% | -0.3% | 4.2% | -6.4% | 25.6* | 11.9
COc1ccc(N=Nc2c(O)[nH]c(=S)[nH]c2=O)cc1 | ? | -11.1% | 9.2% | -8.8% | 110.3* | 31.1*
O=C(COC(=O)c1ccccc1Nc1ccccc1)NCc1ccco1 | 6.0% | -2.6% | 6.0% | 0.2% | 25.8 | 16.2*
Nc1[nH]n(-c2ccccc2)c(=O)c1N=Nc1ccc2ncsc2c1 | -5.3% | -10.7% | -20.1% | -14.4% | 38.2* | 40.7*
COc1ccc(C2C(C(=O)Nc3ccc(C)cc3C)=C(C)Nc3nc4ccccc4n32)c(OC)c1 (centres undefined) | . | 0.9% | 5.2% | . | . | .
O=C(/C=C/c1cccs1)N1CCN(c2ccccc2)CC1 | 0.3% | -2.7% | . | -6.4% | -11.0 | 0.3
CCn1ncc(C(=O)Nc2ccc(S(=O)(=O)N3CCCC3)cc2)c1C | -0.3% | -0.6% | 3.7% | ? | 8.7 | 7.2
CCn1cnc2cc(NCc3nc4ccccc4n3C)ccc21 | ? | ? | -14.2% | -22.6% | 59.0* | 26.0*
O=C(O)CCC(=O)N1CCc2cc(S(=O)(=O)NCc3ccc(F)cc3)ccc21 | . | 3.9% | 0.8% | . | . | .
CN(CCc1ccccn1)C(=O)c1nn2c(C(F)(F)F)cc(-c3ccco3)nc2c1Cl | -3.2% | -2.0% | 44.7µM* | 0.8% | 13.4 | 9.0
CC(=O)Nc1ccccc1-c1ccccc1[N+](=O)[O-] | . | -1.1% | . | . | . | .
Clc1ccccc1-c1ncc(-c2ccccc2)o1 | -5.5% | -1.2% | 6.2% | -0.6% | . | 25.8*
CCn1c(C)cc(/C=C2/NC(=O)N(CC(=O)Nc3cccc(C)c3)C2=O)c1C | -0.8% | 3.3% | -30.6% | -4.4% | 9.2 | -2.4
COc1cc(C(C2C(=O)CC(C)(C)CC2=O)C2C(=O)CC(C)(C)CC2=O)ccc1O | -1.0% | ? | ? | -7.8% | 2.0 | -1.5
CC1Cc2ccccc2N1C(=O)/C=C/c1cccc(F)c1 (centres undefined) | -16.6% | 2.5% | 15.3% | -7.4% | 87.4* | 44.7*
COc1ccc(-c2nc(NC(=O)CSc3nnc(C)s3)ns2)cc1 | 0.6% | -4.0% | 1.0% | 3.9% | 33.0* | 33.9*
O=C(Cn1c(=O)n(-c2ccc(F)c(Cl)c2)c(=O)c2sc3ccccc3c21)NC1CCCCC1 | . | 1.9% | 4.4% | . | . | .
Cc1cccc(/C(N)=N/OC(=O)CCCc2ccccc2)c1 | -12.4% | -2.5% | 3.0% | . | 66.1* | 56.9*
COc1cc(/C=C/c2nc3ccccc3c(=O)n2-c2cccc(O)c2)ccc1O | 0.8% | -1.6% | 4.5% | 0.0% | 59.5* | 17.3
Cc1ccc(NC(=O)CCC(=O)N2Cc3ccccc3Oc3ncccc32)cc1Cl | . | -3.9% | 35.3% | . | . | .
COc1cc(-c2noc(CCCC(=O)NCc3ccco3)n2)cc(OC)c1OC | 3.4% | -7.0% | 44.7µM* | 3.4% | -6.0 | -1.2
Cc1ccc(N(CC(=O)NC2CCCCC2)C(=O)CNC(=O)c2ccco2)c(C)c1 | -3.6% | -6.8% | -0.2% | 6.0% | -8.0 | -1.4
CCn1c(SCC(=O)N/N=C/C=C/c2ccco2)nnc1-c1ccccc1 | -2.3% | -27.9% | 35.5µM* | -9.9% | -2.5 | 0.4
COc1ccc(Cn2c(C3CC3)nc3ccc(NC(=O)c4cccnc4)cc3c2=O)cc1 | -6.6% | -1.5% | 5.9% | 0.9% | 54.1* | 21.6*
